# Values joined by “and” are separate entries in the source; they are usually repeats but may differ in a detail not shown here. Identical values can stand only once. ± gives the standard deviation of the averaged measurements. Whole data set: some 2,900 compounds, median “IRF Lucia reporter activity, fold change vs agonist alone” near 0.9, cut for the highest 2% near 2.8. The full list was thinned out, with the highest values kept by preference.
# Key:
# RAW-Dual [1] = experiment: IRF Lucia reporter activity, fold change vs agonist alone; cytotoxicity flag (confluency mask): cytotoxic (confluency <70% of control); higher = enhanced IRF activity
# Procedure, shortened: (§1)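 Supernatant from RAW-Dual macrophages was read after 20 hours for IRF by QuantiLuc luminescence and for NF-κB by QuantiBlue absorbance at 620 nm. The cells (50,000 cells/well in DMEM, 384-well plates, 37 °C, 5% CO2) had received 50 nL of library stock by pin tool and, 1 h later, a PRR agonist. Reporter activity is expressed relative to agonist-alone wells as fold change, and wells were flagged cytotoxic if IncuCyte confluency was under 70% of agonist controls in both mask sets.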
# RAW-Dual [2] = experiment: IRF Lucia reporter activity, fold change vs agonist alone; higher = enhanced IRF activity; details: agonist: MPLA (TLR4) […]
# Procedure, shortened: as §1
# RAW-Dual [3] = experiment: IRF Lucia reporter activity, fold change vs agonist alone; cytotoxicity flag (confluency mask): not cytotoxic; higher = enhanced IRF activity
# Procedure, shortened: as §1
# [4] = agonist: 3'3'-cGAMP (STING) 10 ug/mL
# [5] = library stock concentration (final ~1000-fold dilution): 10 mM, cytotoxicity flag (confluency mask): not cytotoxic
# [6] = library stock concentration (final ~1000-fold dilution): 10 mM, cytotoxicity flag (confluency mask): cytotoxic (confluency <70% of control)
smiles,measurement,setting,value
O=[N+]([O-])c1ccc(Sc2cccc[n+]2[O-])c2nonc12 (library stock concentration (final ~1000-fold dilution): 10 mM),IRF Lucia reporter activity,RAW-Dual [1]; [4],0.262
same,IRF Lucia reporter activity,RAW-Dual [1]; agonist: LPS (TLR4) 0.1 ug/mL,0.0128
C#CCN(C)CCCOc1ccc(Cl)cc1Cl.Cl,IRF Lucia reporter activity,RAW-Dual [2]; [5],1.12
C#CCN(C)CCCOc1ccc(Cl)cc1Cl.Cl (library stock concentration (final ~1000-fold dilution): 10 mM),IRF Lucia reporter activity,RAW-Dual [3]; [4],1.06
same,IRF Lucia reporter activity,RAW-Dual [3]; agonist: LPS (TLR4) 0.1 ug/mL,1.19
O=C(Nc1cc(C(F)(F)F)cc(C(F)(F)F)c1)c1cc(Cl)ccc1O (library stock concentration (final ~1000-fold dilution): 10 mM),IRF Lucia reporter activity,RAW-Dual [1]; [4],0.03 and 0.0207
same,IRF Lucia reporter activity,RAW-Dual [1]; agonist: LPS (TLR4) 0.1 ug/mL,3.59 and 3.92
O=C(Nc1ccc([N+](=O)[O-])cc1Cl)c1cc(Cl)ccc1O,IRF Lucia reporter activity,RAW-Dual [2]; [5],0.899
O=C(Nc1cc(C(F)(F)F)cc(C(F)(F)F)c1)c1cc(Cl)ccc1O,IRF Lucia reporter activity,RAW-Dual [2]; [6],3.54 ± 1.7
CC12C=CC(=O)NC1CCC1C2CCC2(C)C(C(=O)Nc3cc(C(F)(F)F)ccc3C(F)(F)F)CCC12 (stereo not given),IRF Lucia reporter activity,RAW-Dual [2]; [5],1.08
CC(ONC(=O)c1cc(C(F)(F)F)cc(C(F)(F)F)c1)C(=O)Nc1ccc(Cl)cc1 (stereo not given) (library stock concentration (final ~1000-fold dilution): 10 mM),IRF Lucia reporter activity,RAW-Dual [3]; [4],0.52
same,IRF Lucia reporter activity,RAW-Dual [3]; agonist: LPS (TLR4) 0.1 ug/mL,0.52
O=C(Nc1cc(C(F)(F)F)ccc1C(F)(F)F)c1cc(Br)ccc1O (library stock concentration (final ~1000-fold dilution): 10 mM),IRF Lucia reporter activity,RAW-Dual [1]; [4],0.0368
same,IRF Lucia reporter activity,RAW-Dual [1]; agonist: LPS (TLR4) 0.1 ug/mL,4.46
O=C(Nc1cc(C(F)(F)F)ccc1N1CCCCC1)c1ccncc1 (library stock concentration (final ~1000-fold dilution): 10 mM),IRF Lucia reporter activity,RAW-Dual [3]; [4],1.05
same,IRF Lucia reporter activity,RAW-Dual [3]; agonist: LPS (TLR4) 0.1 ug/mL,0.874
O=C(Nc1cc(C(F)(F)F)ccc1N1CCCCC1)c1ccncc1,IRF Lucia reporter activity,RAW-Dual [2]; [5],1.18
CC12C=CC(=O)NC1CCC1C2CCC2(C)C(C(=O)Nc3cc(C(F)(F)F)ccc3C(F)(F)F)CCC12 (stereo not given) (library stock concentration (final ~1000-fold dilution): 10 mM),IRF Lucia reporter activity,RAW-Dual [3]; [4],1.22
same,IRF Lucia reporter activity,RAW-Dual [3]; agonist: LPS (TLR4) 0.1 ug/mL,1.38
O=C(Nc1ccc([N+](=O)[O-])cc1Cl)c1cc(Cl)ccc1O (library stock concentration (final ~1000-fold dilution): 10 mM),IRF Lucia reporter activity,RAW-Dual [3]; [4],0.354
same,IRF Lucia reporter activity,RAW-Dual [3]; agonist: LPS (TLR4) 0.1 ug/mL,2.53
CC1CC(C(=O)O)C2CCC3(C)C(=CCC4C5(C)CCC(O)C(C)(C)C5CCC43C)C2C1C (stereo not given) (library stock concentration (final ~1000-fold dilution): 10 mM),IRF Lucia reporter activity,RAW-Dual [3]; [4],0.973
same,IRF Lucia reporter activity,RAW-Dual [3]; agonist: LPS (TLR4) 0.1 ug/mL,1.12
CC1CC(C(=O)O)C2CCC3(C)C(=CCC4C5(C)CCC(O)C(C)(C)C5CCC43C)C2C1C (stereo not given),IRF Lucia reporter activity,RAW-Dual [2]; [5],1.06
Cc1[nH]c(C=C2C(=O)Nc3ccc(F)cc32)c(C)c1C(=O)NCCN1CCCC1,IRF Lucia reporter activity,"RAW-Dual [2]; library stock concentration (final ~1000-fold dilution): 2 mM, cytotoxicity flag (confluency mask): not cytotoxic",0.869
Cc1[nH]c(C=C2C(=O)Nc3ccc(F)cc32)c(C)c1C(=O)NCCN1CCCC1 (library stock concentration (final ~1000-fold dilution): 2 mM),IRF Lucia reporter activity,RAW-Dual [3]; [4],0.0313
same,IRF Lucia reporter activity,RAW-Dual [3]; agonist: LPS (TLR4) 0.1 ug/mL,0.194
CC(c1ncncc1F)C(O)(Cn1cncn1)c1ccc(F)cc1F (stereo not given) (library stock concentration (final ~1000-fold dilution): 10 mM),IRF Lucia reporter activity,RAW-Dual [3]; [4],1.11
same,IRF Lucia reporter activity,RAW-Dual [3]; agonist: LPS (TLR4) 0.1 ug/mL,0.893
CC(c1ncncc1F)C(O)(Cn1cncn1)c1ccc(F)cc1F (stereo not given),IRF Lucia reporter activity,RAW-Dual [2]; [5],0.639
CC1Cc2c([nH]c3ccccc23)C(c2c(F)cc(/C=C/C(=O)O)cc2F)N1CC(C)(C)F (stereo not given) (library stock concentration (final ~1000-fold dilution): 10 mM),IRF Lucia reporter activity,RAW-Dual [3]; [4],1.14
same,IRF Lucia reporter activity,RAW-Dual [3]; agonist: LPS (TLR4) 0.1 ug/mL,1.23
Cl.O=C(NC1CCNCC1)c1n[nH]cc1NC(=O)c1c(Cl)cccc1Cl (library stock concentration (final ~1000-fold dilution): 10 mM),IRF Lucia reporter activity,RAW-Dual [1]; [4],0.0898
same,IRF Lucia reporter activity,RAW-Dual [1]; agonist: LPS (TLR4) 0.1 ug/mL,0.581
CS(=O)(=O)O.CS(=O)(=O)O.Cc1ccc(C(=O)Nc2ccc(CN3CCN(C)CC3)c(C(F)(F)F)c2)cc1C#Cc1cnc2[nH]ncc2c1,IRF Lucia reporter activity,RAW-Dual [2]; [6],0.0201
CS(=O)(=O)O.CS(=O)(=O)O.Cc1ccc(C(=O)Nc2ccc(CN3CCN(C)CC3)c(C(F)(F)F)c2)cc1C#Cc1cnc2[nH]ncc2c1 (library stock concentration (final ~1000-fold dilution): 10 mM),IRF Lucia reporter activity,RAW-Dual [1]; [4],0.00912
same,IRF Lucia reporter activity,RAW-Dual [1]; agonist: LPS (TLR4) 0.1 ug/mL,0.0192
COc1ccc(-c2cc3c(C)nc(N)nc3n(C3CCC(OCCO)CC3)c2=O)cn1 (stereo not given) (library stock concentration (final ~1000-fold dilution): 10 mM),IRF Lucia reporter activity,RAW-Dual [1]; [4],0.282
same,IRF Lucia reporter activity,RAW-Dual [1]; agonist: LPS (TLR4) 0.1 ug/mL,0.508
COc1ccc(-c2cc3c(C)nc(N)nc3n(C3CCC(OCCO)CC3)c2=O)cn1 (stereo not given),IRF Lucia reporter activity,RAW-Dual [2]; [6],0.387
CCOC(=O)c1cnc2ccc(-c3cncc(NS(=O)(=O)c4ccccc4)c3)cn12,IRF Lucia reporter activity,RAW-Dual [2]; [6],4.46
CCOC(=O)c1cnc2ccc(-c3cncc(NS(=O)(=O)c4ccccc4)c3)cn12 (library stock concentration (final ~1000-fold dilution): 10 mM),IRF Lucia reporter activity,RAW-Dual [1]; [4],0.284
same,IRF Lucia reporter activity,RAW-Dual [1]; agonist: LPS (TLR4) 0.1 ug/mL,4.78
Nc1nc2cc(-c3ccc4ncc(C(=O)N5CCOCC5)n4c3)ccc2o1 (library stock concentration (final ~1000-fold dilution): 10 mM),IRF Lucia reporter activity,RAW-Dual [3]; [4],0.343
same,IRF Lucia reporter activity,RAW-Dual [3]; agonist: LPS (TLR4) 0.1 ug/mL,1.04

# Source: the supplement of paper PMC10037445
